Measurements taken from PubChem BioAssay.
Calls of active or inactive are those of the source.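 Rule for the calls, unless noted: active = visually confirmed hit in the image check and inhibition above 20%; inconclusive = visually confirmed hit but inhibition not above 20%; inactive = no visual hit in the image check.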

Key:
[1] = inhibitors of TNFa-induced NFkB p65 translocation, primary screen, imaging, HUVEC, MLSMR starter and 10KST1 sets (AID 438;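 active = inhibition above 20% together with a positive visual image hit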;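 note: compound added about 3h40 before a 20 min TNFalpha stimulation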;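 for inhibition: signal is the nuclear over cytoplasmic p65 intensity ratio per well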); details: HUVEC TNFa-induced p65 nuclear translocation; cell count: measured here: nuclei count (cytotoxicity indicator), at 2.08 µM; inhibition: at 2 µM, stronger effect = higher value, 0% TNFa-plus-vehicle, 100% no-TNFa wells
[2] = inhibitors of mutant huntingtin aggregation, primary screen, imaging, exon1htt(103Q)mCFP cells, high-content imaging (AID 483;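 active = visual image review flags a hit and inhibition of aggregation exceeds 20%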;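 note: compound exposure lasted 3 days before fixation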;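 for nuclei count: percent of the per-plate median nuclei count of sample wells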); details: exon1htt(103Q)mCFP cell line, aggregate imaging, at 2 µM; inhibition of aggregation: stronger effect = higher value; nuclei count: measured here: cell count, toxicity
[3] = inhibitors of E-selectin induction by TNFa, primary screen, imaging, HUVEC, immunofluorescence, MLSMR starter and 10KST1 sets (AID 487); details: HUVEC TNFalpha-induced E-selectin immunofluorescence imaging, at 2 µM; inhibition: stronger effect = higher value; nuclei count: measured here: cell number, toxicity;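 for inhibition: signal is fraction of cell area covered by stained E-selectin grains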;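 for nuclei count: 100% = median nuclei count of all wells on the same plate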
[4] = target: Voltage-gated potassium channel subunit beta-2 (Rattus norvegicus) (UniProt P62483); assay: KvBeta enzyme negative modulators, primary screen, biochemical, NADPH fluorescence (AID 622;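 active = fluorescence slope higher than the sample average by over 3 SD, cut at about -0.22 in these data, passing the limit was not always enough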;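 note: slope of raw intensity against log time taken from 70 to 1610 s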); details: recombinant KvBeta, 4-cyanobenzaldehyde reduction, at 10 µM, stronger effect = higher value
[5] = target: Voltage-gated potassium channel subunit beta-2 (Rattus norvegicus) (UniProt P62483); assay: KvBeta positive modulators, primary screen, biochemical, NADPH fluorescence (AID 623;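 active = NADPH fluorescence slope more negative than the mean of all samples by about 3 SD, 99.7% confidence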;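 note: fluorescence intensity change per second fitted from 20 to 320 s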); details: Recombinant KvBeta, NADPH fluorescence decrease slope, 10 min; at 10 µM; stronger effect = lower value
[6] = target: Alpha-2C adrenergic receptor (Homo sapiens) (UniProt P18825); assay: modulators of alpha2C/GIRK thallium flux, primary screen, cell-based, HEK293 alpha2C/GIRK1/2 (AID 624;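 active = fluorescence slope after compound addition differing from the mean of all screened samples at 99.7% confidence, in either direction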;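 note: slope of fluorescence ratio to pre-addition baseline per second over 15 to 24 s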); details: thallium flux BTC fluorescence, at 10 µM, actives lie on both sides
[7] = inhibitors of Sendai virus-induced IRF3 signaling, primary screen, TLR/RLR signaling modifier project, cell-based, Sendai virus stimulus, luciferase, 10K MLSCN set (AID 602276;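 active = inhibition at or above 50% at 10 µM; inactive = inhibition below 50%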;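 note: firefly luciferase from ISG56 promoter only with Renilla not read in this screen; 0% = Sendai virus plus DMSO and 100% = medium plus DMSO without virus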); details: HEK293 RL24 IRF3 luciferase reporter, at 10 µM, stronger effect = higher value
[8] = inhibitors of poly I:C-induced TLR3 signaling, primary screen, cell-based, poly I:C stimulus, luciferase, 10K MLSCN set (AID 602277;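 active = inhibition of the reporter signal at or above 50%; inactive = inhibition below 50%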); details: HEK293-TLR3 RL24 IRF3 luciferase reporter, at 10 µM, stronger effect = higher value

Voltage-gated potassium channel subunit beta-2 (Rattus norvegicus), sequence (P62483 whole entry, looked up): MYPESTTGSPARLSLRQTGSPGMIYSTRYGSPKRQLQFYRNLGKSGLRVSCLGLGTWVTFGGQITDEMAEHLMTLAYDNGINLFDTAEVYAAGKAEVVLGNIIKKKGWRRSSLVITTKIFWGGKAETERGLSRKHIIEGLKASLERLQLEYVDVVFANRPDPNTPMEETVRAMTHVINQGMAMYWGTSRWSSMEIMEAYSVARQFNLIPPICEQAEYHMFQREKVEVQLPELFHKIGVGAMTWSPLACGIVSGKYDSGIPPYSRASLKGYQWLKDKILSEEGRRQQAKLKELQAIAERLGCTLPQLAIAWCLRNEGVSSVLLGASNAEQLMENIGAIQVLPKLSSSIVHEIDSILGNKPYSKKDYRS
Alpha-2C adrenergic receptor (Homo sapiens), sequence (P18825 whole entry, looked up): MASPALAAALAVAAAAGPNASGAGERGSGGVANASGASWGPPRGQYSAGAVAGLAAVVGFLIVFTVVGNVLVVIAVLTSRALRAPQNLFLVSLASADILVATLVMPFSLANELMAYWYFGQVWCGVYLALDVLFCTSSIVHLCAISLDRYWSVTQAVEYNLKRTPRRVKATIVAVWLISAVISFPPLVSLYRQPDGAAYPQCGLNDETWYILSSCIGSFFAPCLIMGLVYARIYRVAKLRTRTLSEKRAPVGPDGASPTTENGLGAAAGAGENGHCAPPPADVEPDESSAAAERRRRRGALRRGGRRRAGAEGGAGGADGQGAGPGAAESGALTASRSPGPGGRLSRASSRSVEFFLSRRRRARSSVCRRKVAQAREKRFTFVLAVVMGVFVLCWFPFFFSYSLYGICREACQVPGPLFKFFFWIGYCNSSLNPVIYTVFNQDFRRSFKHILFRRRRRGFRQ

Row | Structure (SMILES) | cell count [1] | inhibition [1] | inhibition of aggregation [2] | nuclei count [2] | inhibition [3] | nuclei count [3] | fluorescence slope [4] | NADPH fluorescence slope [5] | slope [6] | inhibition [7] | inhibition [8]
1 | COc1ccccc1C(=O)OCn1nnc2ccccc2c1=O | 714 | -21.1% (inactive) | 6.6% (inactive) | 103% | -15.2% (inactive) | 106% | -0.421 (inactive) | -4e-05 (inactive) | 0.00465 (inactive) | 12.3% (inactive) | 22.5% (inactive)
2 | CCOC(=O)C1=C(C)N=c2s/c(=C\c3cccn3C)c(=O)n2C1c1cccc(OC)c1OC (stereo unspecified) | 342 | 4.5% (inactive) | 0.2% (inactive) | 98.8% | -38% (inactive) | 102% | -0.419 (inactive) | -8.6e-05 (inactive) | 0.0038 (inactive) | 15.4% (inactive) | 25.1% (inactive)
3 | CCOc1ccc(-c2nnn(CC(=O)N3CCN(c4ccc(F)cc4)CC3)n2)cc1OCC | 583 | -9.5% (inactive) | -17.1% (inactive) | 119% | 25% (inactive) | 101% | -0.642 (inactive) | -1.5e-05 (inactive) | 0.00403 (inactive) | 16.8% (inactive) | 14% (inactive)
4 | CCCCS(=O)(=O)NC1=NCN(CCOC(=O)c2ccccc2)CN1 | 305 | 0.8% (inactive) | 5.7% (inactive) | 116% | -50.4% (inactive) | 112% | -0.496 (inactive) | -4.1e-05 (inactive) | 0.0043 (inactive) | 13.9% (inactive) | 20.7% (inactive)
5 | Cc1cc(C)nc(NC(=O)c2cnc3sccn3c2=O)n1 | 650 | -14% (inactive) | 18.2% (inactive) | 84.7% | -14.9% (inactive) | 110% | -0.528 (inactive) | -3.1e-05 (inactive) | 0.00661 (inactive) | 17.6% (inactive) | 47.4% (inactive)
6 | CCOc1ccccc1NC(=O)CN(c1ccc(C)cc1)S(=O)(=O)c1c(C)noc1C | 322 | 2.2% (inactive) | 20.6% (inactive) | 97.9% | 35.2% (inactive) | 64.7% | -0.606 (inactive) | -6.6e-05 (inactive) | 0.00658 (inactive) | 6.02% (inactive) | 28.1% (inactive)
7 | Cc1nc2ccc(S(=O)(=O)NC(C(=O)Nc3nccs3)C(C)C)cc2s1 (stereo unspecified) | 549 | -6.2% (inactive) | -4.4% (inactive) | 95.9% | -17.1% (inactive) | 120% | -0.589 (inactive) | -2.2e-05 (inactive) | 0.00646 (inactive) | 13.6% (inactive) | 30.5% (inactive)
8 | O=C(c1ccc(-c2ccccc2)cc1)N1CCN(c2ncccn2)CC1 | 332 | -21.2% (inactive) | 11.5% (inactive) | 76% | -38.6% (inactive) | 85.3% | -0.429 (inactive) | -2.4e-06 (inactive) | 0.00541 (inactive) | 2.14% (inactive) | 28.8% (inactive)
9 | Cc1c(NC(=O)CSc2nnc3sc4ccccc4n23)c(=O)n(-c2ccccc2)n1C | 655 | 1% (inactive) | 16.2% (inactive) | 98.3% | -24.3% (inactive) | 101% | -0.555 (inactive) | 6.7e-05 (inactive) | 0.00649 (inactive) | 19.4% (inactive) | 24.6% (inactive)
10 | COc1cc(NC(=O)Nc2cccc(Cl)c2)c(OC)cc1NC(=O)CN1CCCCC1 | 709 | -15.2% (inactive) | 1% (inactive) | 126% | -45.1% (inactive) | 132% | -0.407 (inactive) | -4e-05 (inactive) | 0.00392 (inactive) | 14.5% (inactive) | -1.73% (inactive)
11 | c1cc(-c2nc3ccccc3o2)nc(-c2nc3ccccc3o2)c1 | 426 | 17% (inactive) | -10.7% (inactive) | 82.8% | 9.6% (inactive) | 113% | -0.39 (inactive) | -5.8e-05 (inactive) | 0.00362 (inactive) | 16.6% (inactive) | 30.1% (inactive)
12 | CC1=CC2=C(OC1N(C)C)c1cccc3cccc(c13)C2=O (stereo unspecified) | 277 | 23.4% (active) | 3.4% (inactive) | 96.5% | 46.7% (inactive) | 100% | -0.493 (inactive) | 2e-06 (inactive) | 0.00351 (inactive) | 5.12% (inactive) | -3.5% (inactive)
13 | CCOC(=O)c1c(NC(=O)c2ccn(CC)n2)sc2c1CCCC2 | 680 | -10.9% (inactive) | -3.6% (inactive) | 97.6% | -71.6% (inactive) | 114% | -0.123 (inactive) | -1.5e-06 (inactive) | 0.00291 (inactive) | 3.28% (inactive) | -1.94% (inactive)
14 | NC(=O)CCS(=O)(=O)CCN1CCCCC1 | 361 | 5.7% (inactive) | 2.7% (inactive) | 89.8% | -14.9% (inactive) | 116% | -0.435 (inactive) | 4.4e-05 (inactive) | 0.0056 (inactive) | 19.5% (inactive) | 23.8% (inactive)
15 | Cc1nnc(SCc2cn3ccsc3n2)n(N)c1=O | 858 | -10.7% (inactive) | -21% (inactive) | 105% | -50.6% (inactive) | 121% | -0.641 (inactive) | 1.9e-05 (inactive) | 0.00624 (inactive) | 17.8% (inactive) | 31.6% (inactive)
16 | CCc1cc(=O)n2[nH]c(C)c(-c3ccccc3OC)c2n1 | 595 | 2.8% (inactive) | 42.7% (inactive) | 64.6% | -38.4% (inactive) | 96.2% | -0.592 (inactive) | -2.9e-05 (inactive) | 0.00657 (inactive) | 4.14% (inactive) | 16.3% (inactive)
17 | CC1(C)C(=O)Nc2ccccc2N1C(=O)COC(=O)Cn1cnc2ccccc2c1=O | 465 | 2.5% (inactive) | -1.8% (inactive) | 107% | -67.7% (inactive) | 116% | -0.364 (inactive) | -1.3e-05 (inactive) | 0.00422 (inactive) | 7.38% (inactive) | 20.1% (inactive)
18 | O=C1c2ccccc2C(=O)N1C/C=C/c1ccccc1 | 320 | 6.3% (inactive) | -5.9% (inactive) | 98.3% | -3.5% (inactive) | 112% | -0.495 (inactive) | -5.2e-05 (inactive) | 0.0051 (inactive) | 21.6% (inactive) | 25.4% (inactive)
19 | CCOc1ccc(NC(=O)c2ccccc2O)cc1 | 558 | -1.7% (inactive) | 9.7% (inactive) | 71.8% | -114% (inactive) | 96.2% | -0.622 (inactive) | -2e-05 (inactive) | 0.00439 (inactive) | -59.1% (inactive) | -110% (inactive)
20 | O=C(c1cnn2c(C(F)F)cc(C3CC3)nc12)N1CCOCC1 | 666 | -0.3% (inactive) | 3.1% (inactive) | 96.7% | -13.3% (inactive) | 94.3% | -0.376 (inactive) | 2.5e-06 (inactive) | 0.00295 (inactive) | 6.43% (inactive) | 18.5% (inactive)
21 | O=C(Nc1ccc(-c2noc(-c3cccs3)n2)cc1)c1cccnc1 | 595 | 8.2% (inactive) | 28% (inactive) | 115% | -49.2% (inactive) | 95.8% | -0.474 (inactive) | 2.2e-05 (inactive) | 0.00649 (inactive) | -67.5% (inactive) | -122% (inactive)
22 | O=C(O)CN1C(=O)C2(OCCCO2)c2ccccc21 | 542 | -5.7% (inactive) | -4.1% (inactive) | 96.1% | -0.7% (inactive) | 124% | -0.538 (inactive) | 6.1e-05 (inactive) | 0.0059 (inactive) | 17% (inactive) | 18.6% (inactive)
23 | C(=C\c1ccccc1)/CSc1nnc(-c2ccccn2)n1Cc1ccco1 | 574 | 1.1% (inactive) | -38.4% (inactive) | 24% | -95.8% (inactive) | 109% | -0.5 (inactive) | -5.3e-05 (inactive) | 0.00478 (inactive) | 68.5% (active) | 58.9% (active)
24 | CC(=O)Nc1ccc(NS(=O)(=O)C(F)(F)F)cc1 | 417 | 2% (inactive) | 8% (inactive) | 104% | -96% (inactive) | 127% | -0.353 (inactive) | -0.000109 (inactive) | 0.00651 (inactive) | 3.92% (inactive) | 21.1% (inactive)
25 | Cc1ccc(S(=O)(=O)NCCOC(=O)Nc2sc(=S)n(C)c2C)cc1 | 466 | 1.6% (inactive) | -2.2% (inactive) | 103% | 15% (inactive) | 108% | -0.5 (inactive) | 3.3e-05 (inactive) | 0.00618 (inactive) | -15% (inactive) | 15.5% (inactive)
26 | CCc1nnc(NC(=O)C2CC(=O)N(Cc3ccco3)C2)s1 (stereo unspecified) | 428 | 7.3% (inactive) | -11.1% (inactive) | 104% | -0.2% (inactive) | 106% | -0.507 (inactive) | -6.1e-05 (inactive) | 0.00457 (inactive) | 13.8% (inactive) | 22.1% (inactive)
